# Bioassay records as filed in PubChem BioAssay.
# JMJD2E inh: blocks human JMJD2E demethylase activity; 230,000 compounds, 1.6% hits; Potency, µM (doses to about 57.1 µM), for inactives: at the top dose activity change, negative = inhibition, hits mostly inhibitors; B2RXH2; JMJD2E catalytic domain, FDH-coupled NADH fluorescence (FDH is formaldehyde dehydrogenase); active = well fitted inhibition curve with a large enough effect, not every such curve was filed as active; inconclusive = small, poorly fitted or top-dose-only effect, or another doubt; inactive = no such curve, though single readings can be large or run the other way;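 also: potency is read from the fitted curve at half-maximal effect; 0% = wells with enzyme and -100% = buffer wells without enzyme; nearly all actives have a fitted effect of over 50% in size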
# L3MBTL1 inh: blocks human L3MBTL1. AlphaScreen L3MBTL1–H3K9me1 peptide binding. 230,000 compounds, 0.66% hits. Potency, µM (highest dose often 57.1 µM), for the others: at the highest dose activity, negative = inhibition, actives largely listed as inhibitors. Q9Y468; also: potency is read from the fitted curve at half-maximal effect; % is scaled to controls: 0 for no effect and ±100 for the full control effect; nearly all actives have a fitted effect of over 60% in size
#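 L3MBTL1 (50 nM) pre-complexed 30 min with biotinylated H3(1-15)K9me1 peptide (75 nM), then compounds added for 30 min at room temperature; AlphaScreen streptavidin donor/nickel chelate acceptor beads (10 ug/mL final) read after 30 min dark incubation.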
# BAZ2B inh: BAZ2B (human) inhibition; Q9UIF8; 360,000 compounds, 4.4% hits; AlphaScreen BAZ2B-H3K14Ac peptide displacement; Potency, µM (series often up to 114 µM), without a hit: at the top dose activity change, negative = inhibition, actives largely listed as inhibitors; AID 504333; also: potency is read from the fitted curve at half-maximal effect; % is scaled to controls: 0 for no effect and ±100 for the full control effect; nearly all actives have a fitted effect of over 60% in size
#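 AlphaScreen displacement: compounds (up to 110uM) incubated 30 min at room temperature with a preformed 50 nM BAZ2B/50 nM biotinylated H3K14Ac peptide complex in PBS pH 7.4 with Tween-20. Donor and acceptor beads at 10 ug/mL final added, 20 min light-protected before reading.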
# HP1b binding inh: HP1-beta chromodomain-methylated histone interaction inhibition. 390,000 compounds, 0.56% hits. AID 540317. AlphaScreen HP1-beta / biotin-H3K9me3 peptide binding. Potency, µM (highest dose often 114 µM), for inactives: at the highest dose activity change, negative = inhibition, hits mostly inhibitors; also: potency is read from the fitted curve at half-maximal effect; nearly all actives have a fitted effect of over 70% in size
# Target sequence (P83916 whole entry, looked up): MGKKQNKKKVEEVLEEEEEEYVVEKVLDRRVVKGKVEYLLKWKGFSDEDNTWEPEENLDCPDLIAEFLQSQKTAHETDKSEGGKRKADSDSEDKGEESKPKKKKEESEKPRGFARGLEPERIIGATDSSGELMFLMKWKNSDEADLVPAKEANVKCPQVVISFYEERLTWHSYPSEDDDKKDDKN
#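 HP1-beta protein (50 nM final) preincubated 30 min at room temperature with biotinylated H3(1-18)K9me3 peptide (50 nM) in PBS pH 7.4, 0.01% Tween-20, then compound added for 30 min. AlphaScreen streptavidin donor/nickel chelate acceptor beads (10 ug/mL final), 30 min dark, luminescence read.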
# PI5P4K alpha inh: blocks human PI5P4K alpha kinase activity | P48426 | PI5P4Kalpha enzyme, ADP-Glo luminescence, 60 min; stronger effect = lower value | max response, % | 330,000 compounds, 1.2% hits; active = max response of -50% or lower; inconclusive = between -30% and -50%; inactive = -30% or higher; also: value at the top dose of about 77 µM; % is scaled to controls: 0 for no effect and ±100 for the full control effect
# Target sequence (P48426 whole entry, looked up): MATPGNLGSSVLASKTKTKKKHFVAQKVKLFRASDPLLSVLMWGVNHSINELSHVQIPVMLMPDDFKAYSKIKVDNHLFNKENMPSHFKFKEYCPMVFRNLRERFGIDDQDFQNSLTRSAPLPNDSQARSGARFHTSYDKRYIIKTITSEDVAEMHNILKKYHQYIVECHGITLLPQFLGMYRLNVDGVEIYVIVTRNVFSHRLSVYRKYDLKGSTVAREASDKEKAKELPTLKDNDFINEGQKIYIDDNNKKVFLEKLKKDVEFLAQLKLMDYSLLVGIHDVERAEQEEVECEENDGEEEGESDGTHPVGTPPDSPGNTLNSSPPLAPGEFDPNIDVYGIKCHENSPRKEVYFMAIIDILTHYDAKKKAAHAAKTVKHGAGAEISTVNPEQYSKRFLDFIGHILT
#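 Single end-point luminescence (ADP-Glo) quantified ADP from PI5P4Kalpha turnover; ATP 5 microM final, 1 h at RT, 0.1% CHAPS and 0.28 mM EGTA in HEPES pH 7.4.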
# JMJD2A Tudor inh: blocks the human JMJD2A Tudor domain; AlphaScreen JMJD2A-Tudor / H3K4me3 peptide binding; 390,000 compounds, 4.4% hits; Potency, µM (top dose mostly 114 µM), inactives show at the top dose activity change, negative = inhibition, most hits filed as inhibitors; AID 504339; O75164; also: potency is read from the fitted curve at half-maximal effect; % is scaled to controls: 0 for no effect and ±100 for the full control effect; nearly all actives have a fitted effect of over 50% in size
# Starred values were filed as active, the others as inactive; ? = inconclusive; · = not tested or not shown; ! = not confirmed by another sample; [ ] = dose if it differs, or a comment. Hits are enriched below; roughly 5.7% of the tested compounds scored in any of these assays. Unless noted, calls follow the shape of the dose curve; as a rule, active = well fitted inhibition curve with a large enough effect; inconclusive = small, poorly fitted or top-dose-only effect; inactive = no such curve, though single readings can be large or run the other way.
SMILES,JMJD2E inh,L3MBTL1 inh,BAZ2B inh,HP1b binding inh,PI5P4K alpha inh,JMJD2A Tudor inh
Cc1cccc(C)c1NC(=S)NCCc1ccc(O)c(O)c1,1%,-9%,-25%,-7%,6,-22%
CNC(=S)NCc1ccc2[nH]c3c(c2c1)CCCC3,8%,-7%,45µM*,-1%,-4,-30%
c1ccc2c(c1)nc(Nc1ccc(N3CCCCC3)cc1)c1nncn12,0%,?,28µM*,?,1,45µM*
CC[n+]1c(/C=C2\C=C(C)CC(C)C2)sc2ccccc21 (stereo unspecified),?,-11%,?,3%,-30,50µM*
C[C@@](N)(Cc1ccc(O)c(O)c1)C(=O)O,7.9µM*,·,·,·,·,·
COC(=O)Cc1cc(=O)n2[nH]cnc2n1,?,-3%,79µM*,13%,-8,-11%
Oc1ccc(N2CCN(Cc3c(-c4ccccc4)nc4ccccn34)CC2)cc1,·,·,?,?,-25,14µM*
CCN(CC)c1ccc(NC(=O)c2ccccc2F)cc1S(=O)(=O)Nc1ccccc1OC,8%,-7%,-14%,?,-24,?
CCc1cc[n+](C2=C([O-])c3ccccc3C(=O)/C2=N\S(=O)(=O)c2cccs2)cc1,?,?,?,?,?,79µM*
CN(C)c1ccc(NC2=C(Cl)C(=O)c3ccccc3C2=O)cc1,7%,16µM*,2.5µM*,5µM*,-21,6.3µM*
NS(=O)(=O)c1ccc(CNC(=O)c2cc(=O)c3ccccc3o2)cc1,·,·,1%,24%,-9,-10%
COCCN1C(=O)N(c2cccc(C)c2)C(=O)C1CC(=O)Nc1cc(OC)cc(OC)c1 (stereo unspecified),·,·,-17%,10%,-1,-14%
CN(C)CCCOC(=O)COc1ccc(C(C)(C)C)cc1,-5%,2%,-1%,18%,4,-9%
COc1ccc(-c2cc(C)no2)cc1S(=O)(=O)NCCc1ccco1,·,·,?,-30%,-13,79µM*
CCN(CC)C(=O)C(=O)c1cccn1-c1cccc(OC)c1C#N,4%,9%,-2%,22%,0,-12%
C1=C(CCNc2nnnn2-c2ccccc2)CCCC1,1%,1%,7%,2%,-20,50µM*
CCCc1nc2sc3c(N4CCC(C)CC4)ncnc3c2c2c1CCCC2,·,·,-1%,45%,·,11%
O=C(O)c1ccc(NC(CSCc2ccccc2F)C(=O)O)c([N+](=O)[O-])c1 (stereo unspecified),-4%,1%,-14%,1%,-12,32µM*
O=C(NNc1nc(=O)c2cccnc2s1)c1ccccc1O,14µM*,·,·,-5%,-68*,50µM*
C=CCN(CC=C)CCOc1cc(C)ccc1[N+](=O)[O-],?,-14%,22µM*,28µM*,-3,?
COc1cc(/C=N/NC(=O)C(Cc2c[nH]c3ccccc23)NC(=O)OCC(C)C)cc([N+](=O)[O-])c1O (stereo unspecified),1%,-20%,50µM*,-30%,1,?
CCc1ccccc1NC(=S)NCC1CCN(c2ccc(OC)cc2)C1 (stereo unspecified),-22%,·,22µM*,13µM*,-3,35µM*
Cc1[nH]nc2c1C(c1ccc(F)cc1)C(C#N)=C(N)O2 (stereo unspecified),-7%,-5%,·,34%,-23,-18%[11.4 µM]
Cn1c(C(=O)N2CCOCC2)cnc1Sc1ncc(C(F)(F)F)cc1Cl,5%,·,?,22%,0,-4%
CCN(CC)S(=O)(=O)c1ccc(NC(=O)Cn2ncc3c([nH]c4ccccc43)c2=O)cc1,·,·,4%,13%,·,-5%
SMILES,JMJD2E inh,L3MBTL1 inh,BAZ2B inh,HP1b binding inh,PI5P4K alpha inh,JMJD2A Tudor inh
C(=N\n1cnnc1)/c1ccc(-c2ccccc2)cc1,-19%,-2%,2%,41%,10,-6%
CC(=O)c1cccc(N=Cc2c(O)ccc3ccccc23)c1,·,-8%,?,-10%,-1,71µM*
[O-][n+]1cccc2c(Br)cc(Br)c(O)c21,-26%,·,·,8%,-18,-27%
CC(C)CNc1nc(C#N)nc(Nc2ccccc2)n1,·,·,·,·,·,-12%
CC(=O)c1ccc(S(=O)(=O)N2CCC(C(=O)Nc3ncc(C)s3)CC2)cc1,·,-4%,·,21%,-2,-9%
O=C(Cc1ccccc1)Nc1ccc(N2CCOCC2)cc1,11%,2%,-11%,87%,0,-9%
Cc1cc(C)cc(N2C(=O)CC(Sc3ccccc3C(=O)O)C2=O)c1 (stereo unspecified),0%,4%,-12%,40%,-2,?
CCc1cccc(NC(=O)c2coc(=O)c3ccccc23)c1,·,·,6%,10%,·,-15%
O=C(C1CCC(Cn2c(=O)c3sccc3n(Cc3ccccc3F)c2=O)CC1)N1CCOCC1 (stereo unspecified),·,·,-14%,28%,·,-19%
CCOc1ccc(/C=C/c2[nH]c(=O)[nH]c(=O)c2[N+](=O)[O-])cc1,·,3%,-32%,1%,?,-7%
O=C(O)c1cccn2c(=O)c3ccccc3nc12,?,3%,?,6%,2,79µM*
C#CC(c1ccccc1)(c1ccccc1)n1ccnc1,·,·,·,·,3,·
Cc1ccc2nc(N3C(=O)C(O)=C(C(=O)c4ccco4)C3c3cccs3)sc2c1 (stereo unspecified),?,-14%,45µM*,-21%,·,18µM*
COc1cc(Cl)c(C)cc1Nc1nc2ccccc2n2cnnc12,·,·,2%,24%,·,-8%
CCOc1ccc(-n2nc(CO)c(C(=O)NCc3cccs3)n2)cc1,·,·,2%,22%,·,-4%
COC(=O)c1ccc(NC(=O)CN2CCN(CC#N)CC2)cc1,·,·,40µM*,50µM*,3,2.2µM*
O=C(Nc1cc([N+](=O)[O-])ccc1N1CCOCC1)c1ccco1,9%,12%,-3%,31%,1,-5%
CCC(C)n1ncn(-c2ccc(N3CCN(c4ccc(O)cc4)CC3)cc2)c1=O (stereo unspecified),?,-1%,-32%,?,-11,89µM*
Cc1ccccc1NC(=O)CSc1nnc2ccc(-c3ccccn3)nn12,·,6%,7%,47%,6,-8%
CCOc1cc(N2CCOCC2)c(OCC)cc1NC(C)C(=O)N1CCN(CC)CC1 (stereo unspecified),27%,18µM*,10µM*,?,?,0.35µM*
Fc1cccc(CNc2ncnc3ccc(-c4ccoc4)cc23)c1,·,-2%,8%,·,·,·
O=[N+]([O-])c1ccc(C=NNc2ccc(S(=O)(=O)O)cc2)cc1,·,·,·,2%[57 µM],-29,79µM*
C[n+]1ccccc1C1CCCC/C1=N\NC(N)=S (stereo unspecified),-15%,·,?,?,-19,22µM*
CCCN1CCCc2cc(CN)ccc21,?,?,45µM*,?,·,4µM*
CCOC(=O)c1ccc(Cl)c(NC(=O)c2ccc(-c3ccccc3)cc2)c1,3%,-2%,-20%,16%,·,-1%
